Screening results: PubChem, National Center for Advancing Translational Sciences (NCATS)
mIDH1 inhibitor: human IDH1 R132H inhibition | hit rate 0.093% among 390,000 | IDH1-R132H enzyme, NADPH consumption, diaphorase/resazurin fluorescence | Potency, µM (top dose mostly 76.6 µM), usual class: inhibitors | O75874; note: nearly all actives have a fitted effect of over 65% in size
Target sequence (O75874 whole entry R132H, stated change not applied): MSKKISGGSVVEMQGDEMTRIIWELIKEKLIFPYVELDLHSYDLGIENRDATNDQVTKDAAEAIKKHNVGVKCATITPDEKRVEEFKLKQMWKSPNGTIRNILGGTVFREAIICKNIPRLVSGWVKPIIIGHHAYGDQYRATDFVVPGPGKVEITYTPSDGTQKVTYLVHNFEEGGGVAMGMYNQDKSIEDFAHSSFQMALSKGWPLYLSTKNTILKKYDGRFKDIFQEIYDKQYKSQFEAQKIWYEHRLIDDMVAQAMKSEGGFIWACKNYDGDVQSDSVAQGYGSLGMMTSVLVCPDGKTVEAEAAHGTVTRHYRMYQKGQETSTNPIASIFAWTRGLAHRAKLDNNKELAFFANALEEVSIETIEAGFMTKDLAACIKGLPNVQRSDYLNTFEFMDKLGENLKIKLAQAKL
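IDH1-R132H (0.5 ug/mL dispensed) in pH 7.5 Tris buffer was preincubated 30 min with compound, then given a substrate mix of 0.016 mM NADPH and 2 mM alpha-KG for 80 min at room temperature; remaining NADPH was read by diaphorase/resazurin fluorescence.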
aSyn yeast inh: alpha-synuclein toxicity inhibition in yeast; hit rate 0.14% among 370,000; AID 652106; Potency, µM (doses to about 46.1 µM), hits mostly activators; Yeast expressing alpha-synuclein, growth rescue, BacTiter-Glo, 24 h; note: nearly all actives have a fitted effect of over 65% in size
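Galactose-induced alpha-syn yeast (OD600=0.02, raffinose-pregrown) + pinned cpd, 24 hr, 30 deg C; growth by BacTiter-Glo luminescence. Growth restoration scores as activation.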
FUS suppressor: rescues growth of FUS-expressing yeast; S. cerevisiae FUS-expressing, growth rescue, OD600, 24 h; Potency, µM (titrated, usually from 76.6 µM), hits mostly activators; hit rate 0.24% among 390,000; note: nearly all actives have a fitted effect of over 55% in size
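Absorbance at 600 nm, taken 24hr after compound addition, measured rescue of FUS-yeast growth at 30C. Induction used 2% galactose with seeding at OD 0.005. Controls: CP55940 from 92uM final, DMSO only.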
Abeta yeast res: compounds reversing amyloid beta toxicity in yeast | yeast expressing A-beta42, growth rescue, OD600, 48 h; response scale: 0% DMSO, 100% iron-clioquinol control | Potency, µM (series often up to 46.1 µM), usual class: activators | hit rate 0.063% among 410,000; note: nearly all actives have a fitted effect of over 55% in size
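Growth rescue measured by 600 nm absorbance after 48 h yeast culture at 30 C with compound. Values normalized between DMSO and an equimolar ferric chloride plus clioquinol control.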
LDHA inh: inhibitors of human lactate dehydrogenase A. purified LDHA, NADH/diaphorase-resazurin fluorescence; hits give low values. AID 1347041. activity change, % (values are at about 110 or 230 µM). hit rate 0.15% among 480,000; in the data active = activity change below about -30%; inconclusive = mostly about -25% to -30%
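LDH5 2 nM; NADH 0.06 mM, pyruvate 0.2 mM; 200 mM Tris pH 7.4, EDTA, Tween-20; 5 min RT. Detection: diaphorase 0.133 mg/mL + resazurin 37 µM, fluorescence ex540/em590 at 0 and 20 min; normalized to enzyme-free and DMSO wells.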
TDP43 rescue: TDP-43 toxicity inhibition in yeast | TDP-43 expressing yeast growth rescue, BacTiter-Glo, 24 h | Potency, µM (top dose mostly 46.1 µM), actives largely listed as activators | hit rate 1.8% among 410,000 | AID 652104; note: nearly all actives have a fitted effect of over 50% in size
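Growth rescue of TDP-43-toxic yeast measured as ATP luminescence (BacTiter-Glo). Cells grown to mid-log in raffinose, induced in galactose at OD600=0.02, exposed to compound 24 hr at 30 deg C.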
Numbers stand for hits; n = inactive; u = inconclusive; x = no result given; ! = a repeat was not active; [ ] = another dose, or the depositor's remark. The list is not random: actives were taken first. Their share in the collection is about 2%. Unless noted, calls come from the whole dose curve; as a rule, active = well fitted curve in the direction sought with a large enough effect; inconclusive = small, poorly fitted or top-dose-only effect, or another doubt; inactive = no such curve, though single readings can be large; an effect the other way counts as inactive or inconclusive.

SMILES	mIDH1 inhibitor	aSyn yeast inh	FUS suppressor	Abeta yeast res	LDHA inh	TDP43 rescue
COc1ccccc1OCCNS(=O)(=O)c1ccc2oc3ccccc3c2c1	n	u	n	n	n	16µM
Cc1ccnc(Sc2ccc([N+](=O)[O-])cc2[N+](=O)[O-])n1	n	n	n	n	n	20µM
COc1cccc(-c2sc3ccc(OC)cc3c2C#CC(C)(C)O)c1	n	n	u	n	n	18µM
Cc1ccc(-c2ccc(/C=C(\C#N)C(N)=S)n2C)cc1	n	n	n	n	n	n
N#CCCCSc1nnnn1-c1cccc(Cl)c1	n	n	n	n	n	22µM
O=C(NCc1ccccc1Cl)c1cc2ccccc2o1	n	x	n	n	n	11µM
O=C(COC(=O)c1cc(Cl)ccc1[N+](=O)[O-])Nc1cccc2ccccc12	n	n	x	n	n	20µM
Cc1cc(C)c(S(=O)(=O)c2ccccc2)c(OC(=O)c2c(F)cccc2F)n1	n	n	n	n	-50	n
CC(=O)Nc1cccc(-c2csc(C(O)c3ccc(F)c(F)c3)n2)c1 (configuration not stated)	x	n	n	n	n	u
N#C/C(=C\c1cn(Cc2ccc(F)cc2)c2ccccc12)C(N)=O	x	x	x	x	n	x
N#Cc1nc(-c2ccccc2F)oc1N1CCN(Cc2ccccc2)CC1	x	x	x	x	n	x
Cn1cc(/C(Cc2ccccc2)=N\O)c2ccccc21	n	n	n	n	n	n
COc1cccc(N2C(=O)CCC2(C)C(=O)NC2CCCC2)c1 (configuration not stated)	x	x	x	x	n	x
O=C(Nc1c(NC2CCCC2)c2ccccc2oc1=O)c1cccs1	x	x	x	x	n	x
CC(NCC(=O)Nc1ccccc1C(=O)NC1CC1)c1ccc(S(N)(=O)=O)cc1 (configuration not stated)	n	n	n	n	-33	n
COc1ccc(S(=O)(=O)n2oc(=O)cc2-c2ccccc2)cc1OC	n	u	n	n	n	14µM
COc1ccc(-n2nc(C(=O)NCC(=O)N3CC(C)CC(C)C3)c3ccccc3c2=O)cc1 (configuration not stated)	n	n	n	n	n	14.1µM
Cc1cc(C)cc(NC(=S)NC2CCCC(C)C2C)c1 (configuration not stated)	x	x	x	x	n	x
CC(C)c1cc(-c2nc(-c3ccc(Br)cc3)no2)n[nH]1	n	x	n	n	n	u
COc1ccc(NS(=O)(=O)c2cc(NC(=O)CCNC(C)=O)ccc2N2CCCCC2)cc1	n	n[1.84 µM]	32µM	n	n	n
O=C(N/N=C/c1c[nH]c2ccc(Br)cc12)c1ccn(Cc2ccc(Cl)cc2Cl)n1	n	n	28µM	n	n	n
NS(=O)(=O)c1ccc(Cc2ncc(C(F)(F)F)cc2Cl)s1	n	n	n	n	n	n
COc1ccc(OC)c(CNC(=O)c2ncoc2-c2cccc(Cl)c2)c1	x	x	x	x	n	x
N#Cc1nc(COc2ccc(Br)cc2)oc1NC1CC1	x	x	x	x	n	x
Cc1nnc(Sc2nc3ccccc3o2)c2ccccc12	n	u	n	n	n	14µM
SMILES	mIDH1 inhibitor	aSyn yeast inh	FUS suppressor	Abeta yeast res	LDHA inh	TDP43 rescue
Cc1ccc(F)c(NC(=O)CCN=C2NS(=O)(=O)c3ccccc32)c1	x	x	x	x	n	x
Cc1onc(-c2c(Cl)cccc2Cl)c1/C(N)=N/OC(=O)C(C)(C)C	n	n	n	n	n	n
CCc1nn(CCCC(=O)N2CCN(c3cc(Cl)ccc3C)CC2)c(=O)c2cc3occc3n12	n	x	u	n	n	35.5µM
CN(C)C(=O)c1cccc(NC(=O)c2cc(Br)c(Br)s2)c1	x	x	x	x	n	x
Cc1[nH]c2ccccc2c1C(c1ccccc1I)c1c(C)[nH]c2ccccc12	x	x	x	x	n	x
COc1ccc(OCc2cc(=O)c3ccc4c(c3o2)C=CC(C)(C)O4)cc1OC	n	n	n	n	n	35µM
CCC(=O)Nc1cccc(-c2nnc(SCC(=O)NCc3ccco3)n2C)c1	n	n	x	n	-31	n
Cc1cc(C(=O)CSc2cccc[n+]2[O-])c(C)n1-c1ccc(OC(F)F)cc1	n	n	n	n	n	14.1µM
COc1cc(/C=C(/C#N)C(=O)OC(C)C)cc(Cl)c1O	x	x	x	x	n	x
Cc1ccc(C(=O)Nc2ccccc2N2CCCCC2)cc1[N+](=O)[O-]	n	n	n	n	n	n
O=C(c1cnn(C(=O)c2ccco2)c1)c1cc(F)ccc1O	n	n	n	n	n	28µM
CCc1nn(C(C)C(=O)N2CCN(c3ccc(OC)cc3)CC2)c(=O)c2cc3occc3n12 (configuration not stated)	n	n	n	n	n	31.6µM
O=C(Cc1cccs1)Nc1ccc(S(=O)(=O)Nc2ncccn2)cc1	n	n	10µM	n	n	n
O=C(NCCO)c1cc(-c2ccc(Cl)cc2)nc2ccccc12	x	x	x	x	n	x
O=C(c1cnn(C(=O)c2ccco2)c1)c1cc(Cl)cc(Cl)c1O	n	n	x	n	n	u
Cc1ccc(C)c(N2CCN(C(=O)C3CCN(C(=O)c4cc5sccc5n4C)CC3)CC2)c1	n	x	u	n	n	13µM
COC(=O)c1sc(S(=O)(=O)Nc2ccc(C)cc2)c(C(=O)OC)c1C	n	n	n	n	n	20µM
C=CCn1c(SCc2c(F)cccc2Cl)nnc1-c1ccco1	n	n	n	n	n	13µM
Cc1ccc(S(=O)(=O)n2c(=O)oc3ccccc32)cc1	n	n	n	n	n	8.9µM
Cc1sc(NC(=O)c2ccco2)c(C(c2ccccc2)N2CCC(C)CC2)c1C (configuration not stated)	n	n	n	n	n	n
COc1cc(C2(c3ccc(O)c(OC)c3)C(=O)N(C)c3ccc(Br)cc32)ccc1O	n	n	n	n	n	n
O=C(CSc1nnc(-c2cccc(S(=O)(=O)N3CCCC3)c2)n1-c1ccccc1)Nc1ccc2c(c1)OCO2	x	x	x	x	n	x
COc1ccc(C(C)NC(=S)NCc2ccc(F)cc2)cc1 (configuration not stated)	n	n	n	11µM	n	u
CCCn1c2ccccc2c2cc(C(=O)O)ccc21	n	n	n	n	n	6.3µM
CCOC(=O)/C(=C\c1ccc(Cl)cc1)c1nc2sc(C)c(C)c2c(=O)[nH]1	n	n	n	n	n	17.8µM
SMILES	mIDH1 inhibitor	aSyn yeast inh	FUS suppressor	Abeta yeast res	LDHA inh	TDP43 rescue
Cn1c(C(=O)O)cc2cc(Oc3ccccc3)ccc21	n	n	n	n	n	22µM
O=C(c1ccco1)N1CCN(Cc2cccc(F)c2)CC1	n	n	n	n	-32.1	n
COc1cc(OC)cc(C(=O)OCn2nnc3ccccc3c2=O)c1	n	n	n	n	n	n
Cc1oc(-c2cccc(Cl)c2)nc1CSCC(=O)NCc1ccccc1Cl	n	x	n	n	n	22µM
CC(C)C(=O)N(Cc1ccc(-c2cccc(Cl)c2)o1)C1CCS(=O)(=O)C1 (configuration not stated)	x	x	x	x	n	x
COc1ccccc1Nc1nc(NCCO)nc(N)c1[N+](=O)[O-]	n	n	n	n	n	n
